AmpC inh no detg = qHTS Inhibitors of AmpC Beta-Lactamase (assay without detergent); AmpC nitrocefin hydrolysis, absorbance 480 nm, 0.0001% Triton; Potency, µM (titrated, usually from 57.1 µM), actives largely listed as inhibitors; 330,000 compounds, 0.52% hits; also: nearly all actives have a fitted effect of over 20% in size
Target sequence (P00811 whole entry, looked up): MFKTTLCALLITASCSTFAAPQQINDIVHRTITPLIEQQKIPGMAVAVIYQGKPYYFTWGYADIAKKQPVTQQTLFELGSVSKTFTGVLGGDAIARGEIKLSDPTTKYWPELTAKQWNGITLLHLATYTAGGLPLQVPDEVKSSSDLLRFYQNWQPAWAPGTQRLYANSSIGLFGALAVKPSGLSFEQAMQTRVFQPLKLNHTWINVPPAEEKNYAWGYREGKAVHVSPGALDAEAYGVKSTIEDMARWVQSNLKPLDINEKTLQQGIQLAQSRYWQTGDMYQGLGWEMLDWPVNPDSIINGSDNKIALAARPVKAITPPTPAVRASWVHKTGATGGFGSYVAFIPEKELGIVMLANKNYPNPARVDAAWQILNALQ
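AmpC (5.3 nM in the dispensed reagent) in 20 mM phosphate pH 7.0 with 0.01% (detergent screen) or 0.0001% Triton X-100 was preincubated with compounds for 15 min at room temperature. Nitrocefin was then added from an 800 uM solution, and hydrolysis was followed at 480 nm.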
AmpC inh detg = qHTS Inhibitors of AmpC Beta-Lactamase (assay with detergent). P00811. AmpC hydrolysis of nitrocefin, absorbance 480 nm, 0.01% Triton. Potency, µM (titrated, usually from 114 µM), actives largely listed as inhibitors. 370,000 compounds, 0.041% hits. AID 485294, 2010; also: nearly all actives have a fitted effect of over 25% in size
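20 mM phosphate pH 7.0 + 0.01% (detergent screen) or 0.0001% Triton X-100; 5.3 nM AmpC reagent; cpd preinc 15 min RT; nitrocefin (800 uM stock) to start; A480 q20 s × 4 min; Activity was normalised to no-enzyme and no-compound control wells.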
Sm TGR block = qHTS Assay for the Inhibitors of Schistosoma Mansoni Peroxiredoxins; Potency, µM (titrated, usually from 114 µM), most hits filed as inhibitors; Schistosoma mansoni thioredoxin glutathione reductase (TGR), Q962Y6; AID 485364, 2010; purified TGR, DTNB reduction, TNB absorbance 405 nm; 360,000 compounds, 3% hits; also: nearly all actives have a fitted effect of over 60% in size
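Kinetic colorimetric format: TGR-catalysed, NADPH-driven DTNB reduction monitored via TNB absorbance. Enzyme dispensed at 20 nM; compound exposure 15 min at room temperature before reaction start.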
Hits are given with their value; – = inactive; ? = inconclusive; · = not tested or not shown; [ ] = another dose, or the depositor's remark. Rows were chosen to be rich in hits. Some 3.3% of all compounds tested hit in one or more screens of this group. Calls follow the shape of the dose curve; as a rule, active = well fitted curve in the direction sought with a large enough effect; inconclusive = small, poorly fitted or top-dose-only effect, or another doubt; inactive = no such curve, though single readings can be large; an effect the other way counts as inactive or inconclusive.

SMILES	AmpC inh no detg	AmpC inh detg	Sm TGR block
O=C(NC(=S)Nc1ccc(S(=O)(=O)Nc2nccs2)cc1)c1ccccc1F	–	–	–
O=C1C2C3C=CC(C3=C3CCCCC3)C2C(=O)N1Cc1ccccc1 (configuration not stated)	–	–	17.8µM
O=C1CC(N2CCOCC2)C(=O)N1Cc1ccc(N2CCCC2=O)cc1 (configuration not stated)	–	–	–[11.4 µM]
CN(c1ccc(OC(=O)CN2C(=O)NC3(CCCC3)C2=O)cc1)S(=O)(=O)c1ccccc1	?	–	–
O=C(NCCc1ccc(Cl)cc1)c1ccc2[nH]c(=O)c(=O)[nH]c2c1	–	–	–
Cc1cc(Sc2ncnc(N)c2[N+](=O)[O-])ncn1	–	–	0.891µM
S=c1[nH]nc(Nc2cccc3ccccc23)s1	28.2µM	–	–
O=S(=O)(c1cccs1)N1CCN(c2ccc(O)cc2)CC1	–	–	–
Cc1nnsc1C(=O)NNc1ccc(C(C)C)cc1	–	–	?
O=C(CSc1n[nH]c(=O)[nH]c1=O)c1ccccc1[N+](=O)[O-]	–	–	45µM
CCOCCCNC(=O)C(NC(=O)Cc1cccs1)c1ccc(Cl)cc1 (configuration not stated)	–	–	–
COc1cc(OC)c(OC)cc1CN1CCN(Cc2ccc(SC)cc2)CC1	–	–	–
O=C(Nc1ccc(S(=O)(=O)Nc2nccs2)cc1)c1nn(-c2ccccc2)ccc1=O	–	?	–
Cc1ccc(-c2nn(-c3ccccc3)cc2CO)o1	–	–	44.7µM
Cc1ccccc1N(C(=O)CNC(=O)c1ccco1)C(C(=O)NC1CCCCC1)c1ccncc1 (configuration not stated)	–	–	–
ClCc1nnc(-c2ccccc2)o1	–	–	50.1µM
Cc1nonc1CN(C)C(=O)CC1C(=O)NCCN1Cc1c(F)cccc1Cl (configuration not stated)	–	–	–
CCOc1ccc(OCCC(=O)N(CC)CC(=O)NCc2cccs2)cc1	–	–	–
O=c1oc2ccccc2c(O)c1CN1CCCCC1	–	?	–
Fc1ccccc1Nc1n[nH]c(=S)s1	–	–	–
CCOC(=O)c1c(NC(=O)c2ccc(N3C(=O)[C@@H]4[C@H](C3=O)[C@H]3C=C[C@@H]4C3)cc2)sc2c1CCCC2	–	–	–
Cc1ccn2cc(C(=O)Nc3cccc(C(=O)NC4CC4)c3)nc2c1	–	–	–
CCCCn1nnc(N(C(=O)c2cccs2)C(=O)c2cccs2)n1	–	–	4.5µM
COc1cc(/C=C/[N+](=O)[O-])ccc1OC(=O)c1cccnc1	–	–	1.78µM
O=C(c1ccc(-c2ccc([N+](=O)[O-])cc2)o1)N1CCCCCCC1	–	–	20µM
SMILES	AmpC inh no detg	AmpC inh detg	Sm TGR block
CCn1c2ccccc2c2cc(CN3CCN(Cc4cc(OC)ccc4O)CC3)ccc21	–	–	–
CCCCNC(=O)Oc1c(Br)cc2sc(=O)oc2c1Br	?	45µM	–
COc1cc(OC)c(C(=O)N(CCc2ccccc2)Cc2ccccc2)cc1OC	–	–	–
C/C(=N\Nc1ccccc1)c1cccc(N)c1	–	–	?
CCOC(=O)CSc1nc2nc(C)cc(C)n2n1	10µM	?	–
Cc1ccc(C)c(N2CCN(S(=O)(=O)c3c(C)nc4sccn4c3=O)CC2)c1	·	–	–
CC(=O)OC1c2ccccc2C(=O)N1c1ccccc1C (configuration not stated)	–	–	–
CCc1ccc(NC(=O)CSc2nc(=O)n(Cc3ccncc3)c3c2CCC3)cc1	·	–	–
COc1ccc(C(C(=O)NCC2CCCO2)N(Cc2ccc(F)cc2)C(=O)CNC(=O)c2ccco2)cc1OC (configuration not stated)	–	–	–
Cc1ccc2ncc(C(=O)Nc3cccc(C(F)(F)F)c3)c(=O)n2c1	·	–	–
CC(=O)c1ccc(Sc2nnnn2-c2ccccc2)c([N+](=O)[O-])c1	–	–	35.5µM
COc1ccc(-c2nn(-c3ccccc3)cc2CNCCN2CCOC2=O)c(F)c1	–	–	–
O=C(NCc1ccccc1)C1=C[C@H](c2ccc3c(c2)OCO3)C[C@H](OCCCCO)O1	–	–	?
CCCCC(CCC(=O)O)(C(=O)OCC)c1csc(Nc2ccc(OCC)cc2)n1 (configuration not stated)	–	–	50.1µM
O=C(CN1C(=O)NC(Cc2ccccc2)C1=O)Nc1ccccc1F (configuration not stated)	–	?	–
COc1ccc(-n2nnnc2S(=O)(=O)CC(=O)N2CCCCC2)cc1	–	–	10µM
COc1cc(OC)cc(-n2nnnc2SCC(=O)N2CCCC2)c1	–	?	–
COCCCNC(=O)CCC(=O)N1Cc2cccc(OC)c2Oc2ncccc21	·	–	–
COc1cc(C=O)ccc1Oc1nnnn1-c1ccc(C(N)=O)cc1	–	–	–
COC(=O)c1ccc(CC(=O)c2ccc(O)cc2O)o1	–	–	?
CC1CCCC(NC(=O)COC(=O)c2cc3ccccc3oc2=O)C1C (configuration not stated)	–	·	·
COCc1cc(CNC(=O)C2CCC(=O)N(Cc3ccccc3F)C2)[nH]n1 (configuration not stated)	–	–	–
CC1CCN(c2ccc(-c3cccs3)nn2)CC1	–	–	?
Cc1ccc(-c2ccc(CCC(=O)O)n2NC(=O)c2ccco2)cc1	–	–	?
Oc1ccc2ccccc2c1CN1CCCC1	–	–	2.51µM
SMILES	AmpC inh no detg	AmpC inh detg	Sm TGR block
COC(=O)C1(C)Nc2ccccc2C(=O)N1c1ccccc1C (configuration not stated)	1µM	?	–
Cc1ccc(N2C(=O)C(Cl)=C(Nc3c(C)n(C)n(-c4ccccc4)c3=O)C2=O)cc1	?	–	8.9µM
O=C(O)CCc1ccc(-c2ccccc2)n1CC1CCCO1 (configuration not stated)	–	–	–
CS(=O)(=O)n1nc(OC(=O)c2cccc3ccccc23)cc1N	–	?	–
O=C1CC(N2CCC(O)(c3ccc(Cl)cc3)CC2)C(=O)N1Cc1ccc(N2CCCC2=O)cc1 (configuration not stated)	–	–	32µM
Cc1ccccc1CS(=O)(=O)c1cn(CC(=O)N2CCC(C)CC2)c2ccccc12	–	–	–
Cc1ccc(-c2nn(-c3ccccc3)cc2C(N)=O)o1	–	–	20µM
O=C(O)CCN1C(=O)/C(=C/c2ccc(-c3nc4ccccc4s3)o2)SC1=S	–	–	–
CC(C)CCC1(C)NC(=O)N(CC(=O)c2ccc[nH]2)C1=O (configuration not stated)	–	–	–
CCOC(=O)Cn1c(CCC(=O)O)ccc1-c1ccc(F)cc1	–	–	–
O=C(O)C(Cc1ccccc1)N1C(=O)/C(=C/C=C/c2ccco2)SC1=S (configuration not stated)	–	?	6.3µM
c1ccc(N2CCN(C3CC4CCC3C4)CC2)cc1 (configuration not stated)	–	–	–

Compound activity as filed in PubChem.
